Measured values published in article PMC4336329 (PLoS ONE, 2015).
Screen size: about 310,000 compounds; about 14,000 (4.5%) showed an effect of 50% or more. Effects have a minus sign here. For the sample, strong results were picked, then their nearest neighbours and some compounds at random.

target: human ether-à-go-go-related gene (hERG) potassium channel (human, UniProt Q12809); assay: primary screen, population patch clamp on CHO cells stably expressing hERG; higher = less effect of the substance
Sequence (Q12809 whole entry, looked up): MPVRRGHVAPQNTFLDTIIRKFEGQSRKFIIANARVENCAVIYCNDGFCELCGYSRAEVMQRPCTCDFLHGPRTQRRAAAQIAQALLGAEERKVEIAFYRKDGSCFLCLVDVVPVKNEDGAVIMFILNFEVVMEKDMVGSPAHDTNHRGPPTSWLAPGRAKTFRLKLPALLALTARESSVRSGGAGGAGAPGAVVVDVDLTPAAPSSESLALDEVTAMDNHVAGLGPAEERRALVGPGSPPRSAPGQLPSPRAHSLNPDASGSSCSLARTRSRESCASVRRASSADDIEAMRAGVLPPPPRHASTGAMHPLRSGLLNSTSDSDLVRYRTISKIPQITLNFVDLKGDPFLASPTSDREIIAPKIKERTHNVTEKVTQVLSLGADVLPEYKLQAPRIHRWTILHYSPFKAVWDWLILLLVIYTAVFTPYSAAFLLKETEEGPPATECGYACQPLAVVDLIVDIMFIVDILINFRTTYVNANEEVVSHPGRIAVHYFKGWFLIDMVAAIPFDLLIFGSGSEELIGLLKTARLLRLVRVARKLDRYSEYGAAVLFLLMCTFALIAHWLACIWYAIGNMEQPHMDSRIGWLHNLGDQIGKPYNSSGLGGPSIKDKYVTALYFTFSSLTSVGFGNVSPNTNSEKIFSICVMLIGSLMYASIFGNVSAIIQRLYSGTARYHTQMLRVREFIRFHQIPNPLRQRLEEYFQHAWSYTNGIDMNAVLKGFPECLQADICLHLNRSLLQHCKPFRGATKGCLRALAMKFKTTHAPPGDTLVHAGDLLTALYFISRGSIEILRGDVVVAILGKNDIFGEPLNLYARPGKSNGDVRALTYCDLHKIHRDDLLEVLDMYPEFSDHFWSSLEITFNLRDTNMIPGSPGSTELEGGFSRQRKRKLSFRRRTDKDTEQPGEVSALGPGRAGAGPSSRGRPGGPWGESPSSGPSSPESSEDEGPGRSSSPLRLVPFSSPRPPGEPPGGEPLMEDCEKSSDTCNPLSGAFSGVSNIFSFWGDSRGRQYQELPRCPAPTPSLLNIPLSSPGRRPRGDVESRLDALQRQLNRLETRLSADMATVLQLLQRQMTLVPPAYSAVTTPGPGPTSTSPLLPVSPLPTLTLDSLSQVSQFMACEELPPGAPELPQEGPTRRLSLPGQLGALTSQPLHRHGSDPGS
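Further: peak tail current of the secondary pulse compared with the same well before compound.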

Row | SMILES | hERG current change (%, negative = inhibition) at 10uM
1 | Cc1cc(C)cc(C(=O)N2CCN=C2SCc2ccc([N+](=O)[O-])cc2)c1 | -23.5%
2 | Br.CCCCCCCCn1c2c(c(=N)c3c1CCC3)CCCC2 | -76.1%
3 | CCOc1ccc(NC(=O)CN2CCN(CC(=O)Nc3ccc(C(N)=O)cc3)CC2)cc1 | -72.6%
4 | CS(=O)(=O)c1cccc(-c2nnc(NC(=O)CCS(=O)(=O)c3ccccc3)o2)c1 | 3.82%
5 | COc1ccc(CNC(=O)COC(=O)c2[nH]c(C)c(C(C)=O)c2C)cc1OC | 1.28%
6 | CCCCC(=O)N1CCN(c2nc3ccc(F)cc3s2)CC1 | -65.3%
7 | COc1ccc(CCNC(=S)N2CCN(S(=O)(=O)c3ccccc3F)CC2)cc1 | -3.68%
8 | CN(C)CCNC(=O)Cn1ccc2cc(S(=O)(=O)N3CCCCCC3)ccc21 | -25.4%
9 | COc1ccccc1C1c2ccc3ccccc3c2Oc2ncn(CCN(C)C)c(=N)c21 (stereo not drawn) | -61.8%
10 | COC(=O)c1ccc(N2C(=O)Nc3ccccc3N2O)cc1 | 12.5%
11 | COc1ccc(CCNCC(O)COc2c(C)cccc2C)cc1OC.O=C(O)C(=O)O (stereo not drawn) | 6.84%
12 | COc1ccc(N2CCN(C(=O)CCSCc3ccccc3F)CC2)cc1 | -28.1%
13 | CCOc1ccc(/C=C/c2[nH]c(=O)[nH]c(=O)c2[N+](=O)[O-])cc1 | 8.01%
14 | CCc1ccccc1NC(=O)c1ccc(NS(C)(=O)=O)cc1 | -42.1%
15 | CCOC(=O)c1cc(-c2ccc(OC)cc2)n(CCC(=O)NC2CCN(Cc3ccccc3)CC2)c1C | -65.7%
16 | COc1c(O)c(=O)n2c3ccccc3c3ccnc1c32 | 7.51%
17 | C[C@@H]1CC=C[C@H]2[C@H]1C(=O)N(Cc1ccccc1)[C@H]2c1ccoc1 | 3.54%
18 | O=C(NCCN1CCCC1=O)C1CCC(=O)N(CCc2cccc(F)c2)C1 (stereo not drawn) | 9.49%
19 | Cc1ccc(-c2nn(C)c(=O)c3ccccc23)cc1CN1CCOCC1 | -1.21%
20 | Clc1ccc2c(NCc3ccccc3)ccnc2c1 | -45.5%
21 | CC(Oc1ccc2c(-c3ccccc3)cc(=O)oc2c1)C(=O)N1CCC[C@@H]1C(N)=O (stereo partly drawn) | 1.14%
22 | COC(=O)c1ccc2c(=O)n(Cc3ccc4c(c3)OCO4)c(=S)[nH]c2c1 | 16.3%
23 | O=C(OCc1cccc([N+](=O)[O-])c1)c1ccc2ccccc2n1 | 7.33%

Row | SMILES | hERG current change (%, negative = inhibition) at 10uM
24 | Cc1cc(C)c2cc(C(=O)N3CCC(C(=O)c4ccc(F)cc4)CC3)[nH]c2c1 | 2.63%
25 | CCCn1c(Nc2cccc(OC)c2)nc2ccccc21 | 14.8%
26 | CC(C)CCN1CCN(Cc2cccn2-c2nccs2)CC1CCO (stereo not drawn) | -52.1%
27 | Cc1ccccc1-c1ncc(CN2CCN(C3CCCC3)C(CCO)C2)cn1 (stereo not drawn) | -25.8%
28 | Cl.O=C(NCCN1CCCC1)c1ccc(Br)cc1 | -11.9%
29 | Cc1ccc(NC(=O)CCn2cnc3cc(C)c(C)cc32)cc1 | -8.26%
30 | CCCn1c(O)c(N=NC(=O)c2cccnc2)c2cc(Br)ccc21 | -3.7%
31 | Cc1ccc2oc(=O)cc(CN3CCN(C/C=C/c4ccccc4)CC3)c2c1 | -76.9%
32 | COc1cccc(CNC(=O)CCNS(=O)(=O)c2ccc(Br)s2)c1 | -10.2%
33 | O=C1N(c2ccc(Cl)c(Cl)c2)CN(Cc2ccccc2)CN1n1cnnc1 | -25.9%
34 | Cc1cc(Cn2nnnc2-c2ccncc2)cc(C)c1O | 6.54%
35 | CCc1ccccc1Nc1cc(C(=O)NCc2ccccn2)c2ccccc2n1 | -57.8%
36 | O=C1c2ccccc2C(O)(Cc2ccccc2)N1Cc1ccco1 (stereo not drawn) | 10.1%
37 | O=C(c1ccc(N2CCCCC2)c([N+](=O)[O-])c1)N1CCN(c2ccccn2)CC1 | -66.8%
38 | COc1cccc(-n2ccnc2SCC(=O)N2CCCc3ccccc32)c1 | -10%
39 | COC(=O)c1c(NC(=O)CSc2nnc(Cn3nnc4ccccc43)n2C)sc(C)c1C | -62.7%
40 | Cc1cc(NC(=O)C(Cl)c2ccccc2)no1 (stereo not drawn) | -0.0237%
41 | Cc1ccc(Oc2ccccc2/C=C2\SC(=O)N(C)C2=O)cc1 | 4.1%
42 | COc1ccc([N+](=O)[O-])cc1N(CC(=O)N1CCN(Cc2ccccc2)CC1)S(C)(=O)=O | 5.94%
43 | CCOC(=O)C1(CC2CC2)CCN(Cc2cnc(-c3ccc(OC)cc3)nc2)CC1 | -21.9%
44 | S=C(Nc1ccc(Br)cc1Cl)NC1CCN(Cc2ccccc2)CC1 | -2.37%
45 | CCOc1ccccc1CNn1cnnc1 | 2.62%
46 | CCn1c(SCC(=O)Nc2oc(-c3ccccc3)c(-c3ccccc3)c2C#N)nnc1-c1ccco1 | -30.8%

Row | SMILES | hERG current change (%, negative = inhibition) at 10uM
47 | Cc1cc(Nc2ccccc2)c2c([N+](=O)[O-])cc(C)c(C)c2n1 | -9.29%
48 | CCn1c(CNC(=O)c2ccco2)nnc1SCC(=O)Nc1cc(F)ccc1C | -0.0602%
49 | CCN(CC(=O)Nc1ccc2c(c1)OCCO2)C(=O)/C=C/c1cccc(Br)c1 | -28.7%
50 | Cc1nc2ccc(S(=O)(=O)N(C)CC(=O)N3CCc4ccccc43)cc2s1 | -42.5%
51 | CCOc1ccccc1OCC(=O)Nc1c(C)n(C)n(-c2ccccc2)c1=O | -6.05%
52 | CCOc1nc(N2CCCCC2)nc(-n2cc(-c3ccccc3)nn2)n1 | 8.93%
53 | O=C(NCC(=O)N1CCCC(C(F)(F)F)C1)c1ccc2ccccc2c1 (stereo not drawn) | -11.3%
54 | COc1ccc(C(=O)Nc2ccc(S(=O)(=O)N3CCCCC3)cc2)cc1OC | -9.83%
55 | CN1/C(=C\C=Nc2cc(S(=O)(=O)N3CCOCC3)ccc2N2CCOCC2)C(C)(C)c2ccccc21 | -71%
56 | O=C(OCC(=O)N1CCCc2ccccc21)c1ccc(Cl)nc1 | -3.94%
57 | CS(=O)(=O)Nc1ccc(N2CCN(c3ccc(C(F)(F)F)cn3)CC2)nc1 | -4.03%
58 | O=S(=O)(c1ccc(Cl)cc1)N1CCN(C(=S)Nc2ccccc2F)CC1 | 2.92%
59 | CCOc1ccc(N=C(/C(C(=O)C(=O)N2CCOCC2)=C(\O)c2ccccc2)c2ccccc2)cc1 | 27.7%
60 | CCc1ccc(CN(C)C(=O)C2CCC(=O)N(CCc3ccc(OC)cc3)C2)nc1 (stereo not drawn) | -79.9%
61 | CCn1nc(C(=O)OCC(=O)NCC(C)C)c2ccccc2c1=O | 0.00988%
62 | CN1C(C(=O)NCCc2cccs2)CC2Cn3c(nc4cc5ccccc5cc43)C21 (stereo not drawn) | -65.9%
63 | Cc1cccc(N/C=C/C(=C(C#N)C#N)N(C)C)c1 | -24.5%
64 | Cc1ccc(CN2CCN(Cc3ccc(C)s3)CC2CCO)cc1 (stereo not drawn) | -73.3%
65 | CCc1cc(C(=O)Nc2cc(Cl)ccc2N2CCN(C)CC2)sc1C | 3.43%
66 | COc1cccc(CN2CCCC(C(=O)N3CCCCC3)C2)c1.O=C(O)C(=O)O (stereo not drawn) | 5.13%
67 | CCCn1c2c(c(=N)c3c1CCC3)CCC2.I | 7.05%
68 | O=C(/C=C/c1ccccc1)N1CCCN(C(=O)/C=C/c2ccccc2)CC1 | -68.5%
69 | Clc1ccc(CSc2nnc(-c3ccncc3)o2)c(Cl)c1 | 0.528%

Row | SMILES | hERG current change (%, negative = inhibition) at 10uM
70 | Cc1c(NC(=O)c2ccc([N+](=O)[O-])o2)cccc1-c1nc2ncccc2o1 | -11.8%
71 | Cc1cccc(NC(=O)c2cccc(NC(=O)Cc3cccs3)c2)c1 | 4.72%
72 | COc1ccccc1C(=O)N(Cc1ccccc1)c1ccc(C)cc1 | -2.96%
73 | O=C(CCCN1C(=O)/C(=C/c2cccs2)SC1=S)Nc1cc([N+](=O)[O-])ccc1O | 21.1%
74 | CCN(CC)CCn1c(=S)[nH]c2cc(C(=O)NCc3ccccc3Cl)ccc2c1=O | -76.1%
75 | CN(C)S(=O)(=O)c1ccc(NC(=O)CN2CCC(Cc3ccccc3)CC2)cc1 | -32.8%
76 | Cl.N[C@@H](Cc1c[nH]c2ccccc12)c1nnc(SCc2c(F)cccc2Cl)o1 | 1.99%
77 | COCCNC(C(=O)Nc1ccc(C)cc1[N+](=O)[O-])c1ccccc1 (stereo not drawn) | -6.29%
78 | Cc1ccc(O)c(-c2cc(-c3cccc(F)c3)n[nH]2)c1 | 23.6%
79 | c1ccc(-c2nnc3ccc(N4CCCC4)nn23)cc1 | 7.51%
80 | CC(C)C(c1nnnn1Cc1ccc2c(c1)OCO2)N1CCN(c2ccccc2)CC1 (stereo not drawn) | 23.1%
81 | Cc1nc(NCCCn2ccnc2)c2oc3ccccc3c2n1.Cl | -69.8%
82 | O=[N+]([O-])c1ccc(N=Nc2ccc(O)cc2O)cc1 | 28.4%
83 | COc1ccc(OC)c(NC(=O)CSc2ccc3nnc(-c4ccccn4)n3n2)c1 | -69%
84 | O=C(CCC(=O)OCc1ccc(Br)cc1)Nc1ccccc1 | 8.45%
85 | c1ccc2nc(N3CCOCC3)c(N3CCOCC3)nc2c1 | -1.12%
86 | CC(C)c1ccc(/C=C(\c2nc3ccccc3[nH]2)S(=O)(=O)c2ccccc2)cc1 | 8.64%
87 | CCN(CC)CCN(Cc1cc2ccc(C)cc2[nH]c1=O)C(=O)NC1CCCCC1 | -73.1%
88 | Cc1c(S(=O)(=O)Nc2ccc3c(c2)OCCO3)c(=O)n(C)c(=O)n1C | -10.7%
89 | O=S(=O)(NCCc1ccncc1)c1ccc(F)cc1 | 12%
90 | COc1ccc(S(=O)(=O)Nc2ccccc2-c2nc3ccccc3[nH]c2=O)cc1 | -9.79%
